# This is part of a sample that, as a whole, favours compounds with a hit. Of some 83,000 tested, about 20% had one in any assay.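 Negative percent growth values reflect cell death: -40 means 40% of the cells present at the start died, and -100 means all died.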 A number with no mark means an inactive call. Activity calls are given as the source filed them. The calls were made as follows: active = growth percent below 10; inactive = the rest.
# Tested on: HL-60(TB) leukemia
# Assay: NCI-60 one-dose screen, 48 h (100 = growth as untreated, 0 = no growth, -100 = all killed)
# Conditions: 10 µM unless noted
row,Structure (SMILES),growth
1,CCCCCc1ccc(S(=O)(=O)Nc2cc(-c3csc(NC(=O)CN4CCN(C)CC4)n3)ccc2OC)cc1,-52.4% (active)
2,CN1C(=O)N(C)C2Nn3c(s/c(=C\c4ccccn4)c3=O)=NC21 (stereo not drawn),110%
3,COc1ccc(/C=N/NC(=O)CSc2nc(-c3cnccn3)cc(-c3cccs3)c2C#N)cc1OC,101%
4,O=C(CN1CCN(c2cc(=O)n(-c3ccccc3)c3ccccc23)CC1)Nc1ccc([N+](=O)[O-])cc1,85%
5,O=C1[C@@H]2Cc3c([nH]c4ccccc34)[C@H](c3ccc(Br)cc3)N2C(=O)CN1C1CCN(Cc2c(Cl)cccc2Cl)CC1,-79% (active)
6,NS(=O)(=O)c1nnc(/N=C/c2c(O)[nH]c3ccccc23)s1,123%
7,OC1CCN(CCCOc2c3ccccc3nc3c2oc2ccccc23)CC1,6.8% (active)
8,COc1cc2nc(-c3ccc(Cl)cc3)cc(OCCCNCC3CCCO3)c2cc1OC (stereo not drawn),32.1%
9,O=C(N/N=C/c1ccc(Br)s1)c1[nH]c2ccc(Br)cc2c1-c1ccccc1,-43.4% (active)
10,COc1ccc(N)cc1C(=O)Nc1cccc(-c2cc(=O)c3c(OC)c(OC)c(OC)cc3o2)c1,58.1%
11,O=C(Nc1ccc(Cl)c(C(F)(F)F)c1)Nc1ccc2c(ccn2C(=O)c2cccc(F)c2)c1,24.7%
12,O=C(Oc1ccc2ccc(=O)oc2c1)c1ccc(Cl)cc1,106%
13,O=C(CSc1ccc(-c2nc3ccccc3[nH]2)cn1)N1CCN(c2ccccc2F)CC1,64.6%
